Tg IFNy HTS: blocks Toxoplasma gondii growth in the presence of IFN-gamma; activity change, negative = inhibition, % (concentration not given with the values); actives 3.8% (n = 69,000); Toxoplasma gondii growth in IFN-gamma-treated host cells; active compounds read low; in the data active = activity change below about -70%, passing the limit was not always enough;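 note: host cells are HeLa cells infected with Toxoplasma gondii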
* marks the source's active call; other numbers are inactive results; i = inactive; ! = not active in a repeat. The full list was thinned out, with hits kept by preference.

SMILES	Tg IFNy HTS
CN(C)[C@@H]1CCN(C(=O)CC2CC2)[C@H]1Cc1ccncc1	-36
CCCCNC(=O)N1CCC2(CC1)C(=O)N(c1ccc(C)nc1)CCN2Cc1ccccc1	-14
COC1COC2(CCN(c3ccc(C)nn3)CC2)C1 (stereo not drawn)	-21
CCSc1ccc2c(c1)N(CCCN1CCN(C)CC1)c1ccccc1S2	-78*
O=C(Nc1cccc2ccccc12)OC1CCS(=O)(=O)C1 (stereo not drawn)	28
CNc1ccccc1C(=O)N(Cc1ccccc1)CC(C)CO (stereo not drawn)	0
CC(=O)N1CCC2(CC1)OC(=O)C(C)=C2C(=O)NCCN1CCOCC1	47
Cc1ccc2c(c1)c1c3n2CCN=C3CCC1	-21
O=C(c1[nH]cnc1-c1ccccc1)N1CCCC(Nc2ccc(F)cc2)C1 (stereo not drawn)	148
Cc1nn2c(C3CCCN(C(=O)OC(C)(C)C)C3)ccnc2c1-c1cccs1 (stereo not drawn)	-77*
Cc1nc(Cl)c(Cc2ccccc2)c(N2CCCC2)n1	22
COc1ccc(-c2nnc(SCC(N)=O)n2-c2ccc(OC)cc2)cc1	-5
Cc1ccc(C2c3[nH]c4ccccc4c3CCN2C(=O)c2cccc(Cl)c2)cc1 (stereo not drawn)	-89*
C[C@]12CC[C@@H]3c4cc(O)c(O)cc4CC[C@H]3[C@@H]1CC[C@@H]2O	-67
CCCN1C(=O)CCc2cc(NS(=O)(=O)c3cccs3)ccc21	5
CN1CCCc2ccc(NC(=O)CCC(=O)N3CC(=O)Nc4ccccc43)cc21	22
CCNC(=O)c1noc(-c2cc(C(C)C)c(O)cc2O)c1-c1ccc(CN2CCOCC2)cc1	-88*
O=C(Nc1cccnc1)[C@@H]1C[C@H]2CCN(c3ncccn3)C[C@@H]2O1	3
CCC(C(=O)NCCN1CCCC1)n1c2ccccc2c2cnn(C)c(=O)c21 (stereo not drawn)	63
COc1ccc(C(=O)NCCc2sc(-c3ccc(OC)c(OC)c3)nc2C)cc1OC	i
COc1ccc(Cl)cc1NC(=O)Cn1ncc2c(N3CCN(c4ccccc4)CC3)ncnc21	-82*
CC/C(=C(/CC)c1ccc(O)cc1)c1ccc(O)cc1	-51
Cc1ccc(S(=O)(=O)N(C)c2cncc(C(=O)N3CCC(Cc4ccccc4)CC3)c2)cc1	-96*
CCN1CCC2(CN(c3ncccn3)CC23CCN(C(=O)Cc2ccc(C)cc2)CC3)C1=O (stereo not drawn)	-57
C[C@H]1[C@H](C)CC[C@]2(C(=O)O)CC[C@]3(C)C(=CCC4[C@@]5(C)C[C@@H](O)[C@H](O)[C@@](C)(CO)C5CC[C@]43C)[C@H]12 (stereo partly drawn)	23
SMILES	Tg IFNy HTS
Cc1nc(-c2ccccc2)sc1CCNS(=O)(=O)c1ccccc1	369
Cc1ccc(CN2CCC3(CCC3NC(=O)c3ccn(C)c3)CC2)o1 (stereo not drawn)	-15
COc1ccc(S(=O)(=O)N2CCC3(CC2)Nc2ccc(C)c(C)c2-n2cccc23)cc1Cl	20
COC(=O)c1ccc(S(=O)(=O)N2CC(c3ccccn3)C2)n1C	0
CCOc1nc2c(c(C)nn2-c2cccc(C)c2)c(C)c1CCC(=O)NCCc1c[nH]c2ccccc12	-79*
COc1cccc(-c2ccc(C3[C@@H]4CN(C(=O)Nc5ccccc5F)C[C@H]3N4)cc2)c1 (stereo partly drawn)	-74*!
CCN1c2cc(C)ccc2-n2cccc2C12CCN(C(=O)Nc1ccc(C)c(C)c1)CC2	-93*
Cc1cccc(OC(C(=O)N2CC(c3cccnc3)C2)C(C)C)c1 (stereo not drawn)	-11
Cc1ccsc1-c1nc(COc2ccc(S(C)(=O)=O)cc2)c(C)o1	1
CC(=O)O[C@H]1CC[C@H]2[C@@H]3CCc4cc(O)ccc4[C@H]3CC[C@]12C	-6
CCc1cc(CN(C)Cc2ccc3c(C)cc(=O)oc3c2)on1	3
CCCCCS(=O)(=O)CCCCCCCCCCn1c(-c2ccc(O)cc2)c(C)c2cc(O)ccc21	-79*
COc1ccc2[nH]c(C(=O)NC(C)c3ccc4c(c3)CCCO4)c(NC(C)=O)c2c1 (stereo not drawn)	15
COc1ccc(CNC(=O)c2nc(Nc3ccccc3)c3ccccc3n2)cc1OC	-42
COc1cccc(CN2CCC3(CC(NC(=O)c4cnn(C)c4)C3)C2)n1 (stereo not drawn)	18
CC(NC(=O)c1c(O)c2cccnc2n(-c2cccc(F)c2)c1=O)c1ccccc1 (stereo not drawn)	-109*
CCN(CC)CCCCC(NC(=O)c1ccc([N+](=O)[O-])cc1)c1ccccc1 (stereo not drawn)	14
Cc1ccc(S(=O)(=O)N2CCCC(c3nc(-c4ccc(C(C)C)cc4)no3)C2)cc1 (stereo not drawn)	58
CNc1ncc(CN(C)c2nccc(CCC(F)(F)F)n2)cn1	-3
Cc1ccc(-c2nnc(-c3nc(NCc4cccc(F)c4)c4ccccc4n3)o2)cc1	-30
CSc1ccc(CNC(=O)COc2nc(C)nc3ccccc23)cc1	-24
COc1cccc(C(=O)N2C[C@H](OCC3CC3)[C@@H]3OCCC[C@@H]32)c1	-6
C[C@@H]1CCCCO[C@H](CN(C)Cc2ccncc2)[C@H](C)CN([C@@H](C)CO)C(=O)c2cc(NS(=O)(=O)c3ccc(Cl)cc3)ccc2O1	32
Cc1c(C)c(C)c(C(=O)CCc2cccc(NC(=O)C3CCC3)c2)c(C)c1C	-92*
CCc1ccc(NC(=O)Nc2ccc(-c3nc(-c4ccc(C)cc4)co3)cc2)cc1	24
SMILES	Tg IFNy HTS
Cc1ccc2c(c1)c(CNC(C)CCn1cccn1)nn2C (stereo not drawn)	-7
Nc1nc(N)c(Cc2ccccc2)cc1Cc1ccccc1	160
COc1ccc(-c2nc(CN(c3ccccc3OC)S(=O)(=O)c3ccc(C)cc3)c(C)o2)cc1	-34
CN1CCN(C[C@H]2OC[C@H]3CCN(C(=O)c4ccco4)C[C@H]32)CC1	-29
CC(=O)NCC(=O)N1CCC2O[C@H](COCc3ccccn3)CCC21 (stereo partly drawn)	-46
Cc1cccc(CN(Cc2ccccc2)C(=O)c2cccn3nnnc23)n1	3
Cn1c(Nc2ccc(C(F)(F)F)cc2)nc2cc(Oc3ccnc(-c4ncc(C(F)(F)F)[nH]4)c3)ccc21	-73*
Cc1ccc(Cl)cc1NC(=O)Nc1ccc(-c2nc(-c3ccccc3)co2)cc1	-39
CCc1ccc(Nc2nc(C(=O)NCc3ccc(OC)c(OC)c3)nc3ccccc23)cc1	-79*
O=C(Nc1cccc2nsnc12)c1sc2ccccc2c1Cl	41
COc1nc(C)cc(C)c1CNC(=O)CCC(=O)NC1CCCC1	162
COc1cccc(C(=O)N2CCc3c([nH]c4ccccc34)C2c2ccc(SC)cc2)c1 (stereo not drawn)	-63
COc1ccc(-n2cccn2)c(CN2CCC(n3nc(C)cc3C)C2)c1 (stereo not drawn)	-5
Cc1nn(-c2ccccc2)c(C)c1CCC(=O)NC1CC(C)(C)Oc2ccccc21 (stereo not drawn)	-3
CCc1nc(C)sc1CNC1CCCNC1 (stereo not drawn)	1
Cc1nc(Nc2ncc(C(=O)Nc3c(C)cccc3Cl)s2)cc(N2CCN(CCO)CC2)n1	-77*
CCN1c2cc(C)ccc2-n2cccc2C12CCN(S(=O)(=O)c1ccc(OC)c(OC)c1)CC2	-32
Cc1cc(C)n(C)c(=O)c1C(=O)Nc1ccc(N2CCCCC2)c(F)c1	11
CCOc1ncccc1-c1cnc(-n2cnnc2)c(C)c1	14
CCCCCCCCCc1nc2c(=O)[nH]c3ccccc3c2o1	4
Cc1nnsc1C(=O)Nc1ccc2c(c1)OCC(=O)N2	-16
COC(=O)Nc1nc2ccc(-c3n[nH]c(=O)c4ccccc34)cc2[nH]1	-102*
CCOc1ccc(NC(=O)Cn2ncc3c(N4CCC(C)CC4)ncnc32)cc1	-31
Cc1noc(C)c1CN(C)C(=O)c1n[nH]c2c1CC(C)CC2 (stereo not drawn)	-1
COc1ccc(NC(=O)c2cncc(NS(=O)(=O)c3ccc(C)cc3C)c2)cc1	26
CN1CCN(C2CCN(C(=O)Nc3cc(Oc4ccc(NC(=O)C5(C(=O)Nc6ccc(F)cc6)CC5)c(F)c4)ccn3)CC2)CC1	-69
COc1ccccc1-c1nc(NC(=O)Cc2c(C)noc2C)n[nH]1	-2
